{"source": "ChEMBL document CHEMBL3988442", "about": "“University of Dundee, Small-Polar-MMV Screening Library” (2021)", "note": "In all, about 69,000 compounds went through this assay and about 950 (1.4%) showed an effect of 50% or more. Shown is part of a subset that was picked to be rich in strong results.", "data": [{"system": "Mycobacterium tuberculosis", "assay": "Cornell M. t heat shock assay; further: in the data most compounds retested in dose-response had high values", "format": "functional, organism-based", "set-up": "dose or concentration left out as unconfirmed", "units": {"Percent Effect": "%"}, "values": [{"smiles": "Cn1cc(N2CC3(CCN(Cc4nccs4)CC3)OCC2=O)cn1.O=C(O)C(F)(F)F", "Percent Effect": -26.5}, {"smiles": "CCc1cc(C(F)(F)F)n2nc(C3CCCN3C3CCSCC3)cc2n1.O=C(O)CC(O)(CC(=O)O)C(=O)O", "note": "(configuration not stated)", "Percent Effect": 5.555}, {"smiles": "CCc1ccc(CN2CCC3(CC2)CC(N2CCN(C)CC2)CO3)cc1.O=C(O)C(F)(F)F", "note": "(configuration not stated)", "Percent Effect": 2.884}, {"smiles": "Cn1nccc1-c1nnn2c1COCC(CNC1CCOCC1)C2.O=C(O)C(F)(F)F.O=C(O)C(F)(F)F", "note": "(configuration not stated)", "Percent Effect": 3.559}, {"smiles": "O=C(O)C(F)(F)F.c1ccc(CN2Cc3nccn3CC(Cn3cncn3)C2)nc1", "note": "(configuration not stated)", "Percent Effect": -29.71}, {"smiles": "CC(CS(C)(=O)=O)NCc1cc(Cl)ccc1F", "note": "(configuration not stated)", "Percent Effect": -12.53}, {"smiles": "CCCn1ncc(-c2ccnc(NC3CCSC3)n2)c1C", "note": "(configuration not stated)", "Percent Effect": -0.2299}, {"smiles": "Cc1ccccc1OCC1CCCN(c2cc(N)nc(N)n2)C1", "note": "(configuration not stated)", "Percent Effect": 94.51}, {"smiles": "COc1cc(CN(CCCN(C)C)Cc2ccccn2)cc2c1OCO2.O=C(O)CC(O)(CC(=O)O)C(=O)O", "Percent Effect": -27.2}, {"smiles": "CC(C)c1noc(CS(=O)(=O)CC(=O)NCC(F)(F)F)n1", "Percent Effect": 45.89}, {"smiles": "Cc1ccc(CN2C[C@@H]3C[C@H](C(=O)NCC4CC4)N(C)[C@@H]3C2)o1.O=C(O)C(F)(F)F.O=C(O)C(F)(F)F", "Percent Effect": -27.97}, {"smiles": "CCOC(=O)[C@]12CCCN(Cc3cccs3)C[C@H]1CN(CC(C)C)C2.O=C(O)C(F)(F)F.O=C(O)C(F)(F)F", "Percent Effect": 26.18}, {"smiles": "CC(C)NC(=O)c1nc2c(s1)CCCN2Cc1ccccc1", "Percent Effect": 16.22}, {"smiles": "CCN1CCOCC12CCN(C(=O)Cc1ccccc1)CC2.O=C(O)C(F)(F)F", "Percent Effect": -16.25}, {"smiles": "CN(C)CCN1CCCC12CCN(C(=O)c1ccoc1)CC2.O=C(O)C(F)(F)F.O=C(O)C(F)(F)F", "Percent Effect": -7.317}, {"smiles": "Cc1cnc(C(=O)N2Cc3ncn(C)c3C(COCC(C)C)C2)cn1.O=C(O)C(F)(F)F", "note": "(configuration not stated)", "Percent Effect": 6.608}, {"smiles": "Cc1ccc(N2CCC3(CCN(C(=O)c4ccsc4)C3)CC2)nn1.O=C(O)C(F)(F)F", "Percent Effect": -20.48}, {"smiles": "O=C(O)C(F)(F)F.O=c1ccc2c([nH]1)CCC(NCc1ccc(F)cc1)C2", "note": "(configuration not stated)", "Percent Effect": -5.527}, {"smiles": "CCc1cc(N(C)Cc2ccno2)n2nc(C)c(C)c2n1", "Percent Effect": 27.53}, {"smiles": "Cc1nc2ccccc2nc1CN(C)CC1CCCN1c1cccnn1", "note": "(configuration not stated)", "Percent Effect": 18.99}, {"smiles": "CSc1ccc(C(=O)N2CC(=O)N(Cc3ccccc3)CC(O)C2)cc1", "note": "(configuration not stated)", "Percent Effect": 28.35}, {"smiles": "CCNC(=O)NCc1ccccc1NS(=O)(=O)c1ccccc1", "Percent Effect": 35.07}, {"smiles": "O=c1c(-c2ccnc(N3CCCC[C@@H]3CO)n2)cnc2sccn12", "Percent Effect": -1.826}, {"smiles": "CNc1oc(-c2ccc(OC)c(S(=O)(=O)N(C)C)c2)nc1C#N", "Percent Effect": 4.952}, {"smiles": "Cc1nnsc1CN1C[C@H]2CC[C@@H]1CN(Cc1ccccn1)C2", "Percent Effect": -2.005}, {"smiles": "Cc1nnc2n1CCN(Cc1ncc(-c3ccc(F)cc3)o1)C2", "Percent Effect": 77.14}, {"smiles": "CC(C)n1ccnc1CN1CCOC(CCc2ccccc2)C1", "note": "(configuration not stated)", "Percent Effect": -0.01061}, {"smiles": "O=C(O)C(F)(F)F.O=C(O)C(F)(F)F.O=C1C[C@H]2[C@@H](CCN2C(=O)Cc2ccsc2)N1Cc1cccnc1", "Percent Effect": -3.092}, {"smiles": "COc1ccccc1N1CCC(CNCc2cccc(OC)c2OC)C1", "note": "(configuration not stated)", "Percent Effect": 81.84}, {"smiles": "O=c1c2cnc(N3CCOCC3)nc2ccn1Cc1ccco1", "Percent Effect": -1.985}, {"smiles": "Fc1ccc(CN2CCOC[C@H](Oc3cccnc3)C2)cc1", "Percent Effect": -34.69}, {"smiles": "CC(C)N(C)Cc1cc(=O)n2c(n1)CN(S(=O)(=O)C1CC1)CCC2.O=C(O)C(F)(F)F", "Percent Effect": 3.887}, {"smiles": "CCn1nc(C)c(CNC(=O)c2nnc3ccc(Cl)cc3n2)c1C", "Percent Effect": 42.92}, {"smiles": "Clc1cc(CN2CCCN3CCCC3C2)c2ncccc2c1", "note": "(configuration not stated)", "Percent Effect": 99}, {"smiles": "Cc1cnn(CC2CN(CCS(=O)(=O)C(F)(F)F)CCO2)c1", "note": "(configuration not stated)", "Percent Effect": 85.56}, {"smiles": "Cc1cccc(CN2Cc3nccn3CC(CN3CCOCC3)C2)c1.O=C(O)C(F)(F)F.O=C(O)C(F)(F)F", "note": "(configuration not stated)", "Percent Effect": -25.56}, {"smiles": "CN(CC1CCN(c2ccccc2)C1)c1ccc(Cn2ccnc2)cn1", "note": "(configuration not stated)", "Percent Effect": 105.3}, {"smiles": "COc1c(CNC(c2ccccc2)c2ccc(F)cc2)c(C)nn1C", "note": "(configuration not stated)", "Percent Effect": -7.995}, {"smiles": "COc1ccc(Oc2ncccc2C(F)(F)F)cc1CN1CCCC1", "Percent Effect": 7.068}, {"smiles": "Cc1noc(CS(=O)(=O)CC(=O)NC(C)c2ccccc2)n1", "note": "(configuration not stated)", "Percent Effect": 70.08}, {"smiles": "Cc1nc(COC[C@@H]2CC[C@H]3[C@H](CCN3c3ccccn3)O2)cs1.O=C(O)C(F)(F)F", "Percent Effect": -8.365}, {"smiles": "CO[C@@H]1CCN(Cc2c(C)noc2C)[C@@H]2CN(Cc3cccnc3)C[C@@H]21.O=C(O)C(F)(F)F.O=C(O)C(F)(F)F.O=C(O)C(F)(F)F", "Percent Effect": 14.07}, {"smiles": "Cc1noc(C)c1CNc1c(N2CCCC2)cccc1N1CCCC1", "Percent Effect": 65.01}, {"smiles": "Cc1nc(Cn2c3c(ccc2=O)CC(NC(C)C)CC3)cs1.O=C(O)C(F)(F)F.O=C(O)C(F)(F)F", "note": "(configuration not stated)", "Percent Effect": 34.33}, {"smiles": "COCCNC(=O)Cn1c(-c2cccc(F)c2)nc(C)c(CCO)c1=O", "Percent Effect": 66.78}, {"smiles": "Cc1cnn(CC2CCCN2Cc2noc(-c3ccccc3)n2)c1", "note": "(configuration not stated)", "Percent Effect": -2.457}, {"smiles": "CCN1CC2(CCOCC2)c2cc(NS(=O)(=O)CC)ccc21.O=C(O)C(F)(F)F", "Percent Effect": 51.54}]}]}
